Bioassay records deposited in PubChem by several laboratories.
GRK2 inh: compounds blocking aptamer binding on GRK2 – biochemical, human GRK2, bead flow cytometry, HTS, primary screen; FAM-aptamer displacement from GRK2; inhibition of aptamer binding, % at 10 µM; hit rate 0.59% among 330,000;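 active = inhibition of aptamer binding above 40%, roughly 3 SD of noise, on plates passing a quality check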;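 note: median bead fluorescence of bound FAM aptamer so fluorescent compounds give negative values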
PERK inh: block of dimerizer-induced PERK translation repression, primary screen, PERK inhibitor project, CHO PERK-DD cells, SEAP luminescence, HTS; AID 1416, 2008; Eukaryotic translation initiation factor 2-alpha kinase 3 (Homo sapiens), Q9NZJ5; hit rate 0.17% among 220,000; inhibition, % at 5.6 µM; CHO PERK-DD fusion, SEAP luminescence translation reporter;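 active = inhibition above the mean inhibition of all tested compounds plus 3 SD, set separately per screening campaign, cut at about 2.9% in these data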;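 note: PERK kinase domain activated by AP20187 dimerizer at 100 nM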
PABP polyA inh: PABP poly(A) RNA binding inhibitors, primary screen, biochemical, fluorescence polarization, uHTS. hit rate 1% among 290,000. AID 2014, 2009. Polyadenylate-binding protein 1 (Homo sapiens), P11940. inhibition, % at 35 µM;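 note: calls also rest on retests at 20 µM and on dose response follow-up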
Target sequence (P11940 whole entry, looked up): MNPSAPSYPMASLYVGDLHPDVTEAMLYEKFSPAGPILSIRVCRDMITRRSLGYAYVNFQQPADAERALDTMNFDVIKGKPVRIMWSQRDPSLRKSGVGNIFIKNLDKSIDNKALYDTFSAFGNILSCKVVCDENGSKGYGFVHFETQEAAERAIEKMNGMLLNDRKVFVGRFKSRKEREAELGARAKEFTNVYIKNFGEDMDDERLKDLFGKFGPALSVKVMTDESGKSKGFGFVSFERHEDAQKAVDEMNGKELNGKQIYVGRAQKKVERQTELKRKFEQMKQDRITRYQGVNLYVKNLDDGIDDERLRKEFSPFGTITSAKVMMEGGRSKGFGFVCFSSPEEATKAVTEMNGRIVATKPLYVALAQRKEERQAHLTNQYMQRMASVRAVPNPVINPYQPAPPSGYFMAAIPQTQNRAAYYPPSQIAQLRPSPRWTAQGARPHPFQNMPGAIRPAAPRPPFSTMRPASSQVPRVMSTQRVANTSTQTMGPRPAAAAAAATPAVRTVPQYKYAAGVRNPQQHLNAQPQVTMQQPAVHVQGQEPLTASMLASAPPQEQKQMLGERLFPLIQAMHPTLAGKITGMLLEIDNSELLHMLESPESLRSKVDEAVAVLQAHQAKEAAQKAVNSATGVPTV
eIF4H inh: human eIF4H binding inhibitors, primary screen, translation initiation inhibitor project, biochemical, uHTS, fluorescence polarization | eIF4H fluorescence polarization binding assay | Eukaryotic translation initiation factor 4H (Homo sapiens), Q15056 | hit rate 0.94% among 290,000 | AID 2012, 2009 | inhibition, % at 35 µM;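 note: calls also rest on retests at 20 µM and on dose response follow-up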
PABP1 MLLE inh: inhibitors of PABP1 MLLE–PAM2 peptide binding, primary screen, biochemical, fluorescence polarization, FITC-PAM2, GST-MLLE. Polyadenylate-binding protein 1 (Homo sapiens), P11940. inhibition, % at 20 µM. hit rate 0.36% among 360,000. AID 588489, 2011; in the data active = inhibition above about 35%, passing the limit was not always enough
Of the large screens only hits and unclear results are named; the others gave an inactive call; ! = not confirmed by another sample. A selection: hits, their analogues and other compounds. The true share with any hit is near 1.9%. Unless noted, the rule behind the calls is not given here.

O=C(O)c1ccc(Cl)c(NC(=S)NC(=O)c2ccccc2[N+](=O)[O-])c1	PABP1 MLLE inh 47
Cc1ccc(N2C(=N)/C(=C3/Nc4ccccc4S3)C(c3ccccc3)C2=O)cc1 (stereo not given)	PABP polyA inh 0.6, eIF4H inh 84.0
Cc1sc2nc(COC(=O)c3ccc(N4CCCC4)c([N+](=O)[O-])c3)[nH]c(=O)c2c1C	PABP polyA inh 1.7, eIF4H inh inconclusive
Cc1c(NC(=O)CN2C(=O)C3C4C=CC(C4)C3C2=O)c(=O)n(-c2ccccc2)n1C (stereo not given)	none
O=C(c1cccs1)N1CCc2c([nH]c3ccccc23)C1c1ccc(Cl)cc1 (stereo not given)	none
Fc1cccc(-c2csc(-c3ccno3)n2)c1	none
COC(=O)C(C(=O)OC)=C(/C=C/C=C/N(C)C)N(C)C	PABP polyA inh 91.1, eIF4H inh 100.8
CN(C(=O)CSc1ccc2c(c1)OCCO2)c1ccccc1	none (no result: PERK inh, PABP polyA inh, eIF4H inh)
CC(=O)Nc1ccc(S(=O)(=O)NCC(=O)N2CCN(S(=O)(=O)c3cccs3)CC2)cc1	PABP1 MLLE inh 43 (no result: PERK inh, PABP polyA inh, eIF4H inh)
Clc1ccc2c(N/N=C/c3ccccc3Br)ccnc2c1	none
O=C(COC(=O)c1cncc(Br)c1)NCc1ccccc1	none
C[C@H]1COC2=C1C(=O)C(=O)c1c2ccc2c1CCCC2(C)C	none
COc1cc(/C=N/NC(=O)c2ccccn2)cc2c1OCO2	PABP polyA inh 79, eIF4H inh inconclusive
COC(=O)[C@@H](NS(=O)(=O)c1cc(Br)ccc1Br)C(C)C	none (no result: GRK2 inh, PERK inh, PABP polyA inh, eIF4H inh)
O=c1[nH]c2cc3c(cc2cc1CN(Cc1ccccc1)Cc1nnnn1Cc1ccco1)OCCO3	none (no result: GRK2 inh)
COCCn1c(SCC(=O)NC2CCCCC2)nc2c(c1=O)SCC2	none (no result: PERK inh)
COc1ccc(C(C(=O)NC2CCCC2)N(C(=O)c2snc(C(N)=O)c2N)c2cccc(O)c2)cc1 (stereo not given)	eIF4H inh 68 (no result: PERK inh)
O=c1cc(CCl)nc2sc3ccccc3n12	PABP polyA inh inconclusive
O=C(NNC(=O)c1cc2cc3ccccc3nc2s1)c1cccc(C(F)(F)F)c1	eIF4H inh 51
CC(=O)c1cccc(-c2ccnc3c2CC(C(=O)Nc2cccc(NS(C)(=O)=O)c2)O3)c1 (stereo not given)	none (no result: GRK2 inh, PERK inh, PABP polyA inh, eIF4H inh)
CCN(CC)c1ccc(SS(=O)(=O)O)cc1	PABP1 MLLE inh 43!
CC(=O)COC(=O)C1CCN(S(=O)(=O)c2cc([N+](=O)[O-])ccc2Cl)CC1	none
CSc1ccccc1NC(=O)CN(C)CC(=O)Nc1ccccc1N1CCOCC1	eIF4H inh active
Nc1ccc(O)cc1C(=O)OCC(=O)c1ccc(C2CCCCC2)cc1	PABP polyA inh active, eIF4H inh 93.3
O=C(N/N=C\c1ccc(-c2ccc([N+](=O)[O-])cc2)o1)c1ccc2c(c1)OCO2	none
COCc1cc(C)nc(SCC(=O)Oc2ccc(Cl)cc2)c1C#N	PABP polyA inh 54, eIF4H inh active
CCCC(C)c1nnc(NC(=O)C(=O)OCC)s1 (stereo not given)	PERK inh 3.0
CC(NC(=O)CCn1nc(-c2ccc(Cl)cc2)ccc1=O)c1ccccc1 (stereo not given)	none
COc1cc(/C=N/NC(=O)c2cccnc2)cc2c1OCO2	none (no result: PERK inh)
CN(C)C(=S)NC(=S)Nc1ccc2ccccc2c1	none (no result: GRK2 inh, PERK inh, PABP polyA inh, eIF4H inh)
c1ccc(Cc2nnc3n2CCCCC3)cc1	none
COc1ccc(NC(=O)CN(C)C(=O)c2cc3c(s2)CCC3)cc1	GRK2 inh 63 (no result: PERK inh, PABP polyA inh, eIF4H inh)
O=C(COc1ccc(Cl)cc1Cl)Nn1c(=S)[nH]c2ncccc2c1=O	PABP1 MLLE inh 46.3
O=C(C1CCN(S(=O)(=O)c2cccc3nsnc23)CC1)N1CC=C(c2ccccc2)CC1	none
CSc1cccc(NC(=O)/C=C/c2ccco2)c1	PABP polyA inh active, eIF4H inh 56.8
Cc1cc(O)c(/C=N/c2ccccn2)c(=O)o1	none
CC(C)c1nnc(SCC(=O)NCCC2=CCCCC2)n1N	PABP1 MLLE inh 42
Cc1c(O)nc2sc3ccccc3n2c1=O	PERK inh 4.4 (no result: PABP1 MLLE inh)
CCCN1C(=O)/C(=C2\SC(=S)N(c3c(C)n(C)n(-c4ccccc4)c3=O)C2=O)c2ccccc21	none (no result: PABP1 MLLE inh)
c1cc2c3c(cccc3c1)C(N1CCOCC1)=N2	PABP polyA inh 47
O=c1cc(-c2cc3ccccc3o2)c2cc(O)ccc2o1	PABP polyA inh 60.3, eIF4H inh 79.5 (no result: PERK inh)
Cc1c(N2C(=O)c3ccc(Br)cc3C2=O)c(=O)n(-c2ccccc2)n1C	none
O=C(NNC(=S)Nc1ccc(Br)cc1Cl)c1ccncc1	PABP1 MLLE inh 47
O=C1CCCC2=C1C(c1ccc(Cl)cc1)n1c(s/c(=C\c3ccc4ccncc4c3)c1=O)=N2 (stereo not given)	PABP polyA inh active, eIF4H inh 55
O=C(NC(=S)NNS(=O)(=O)c1ccccc1)c1ccccc1[N+](=O)[O-]	PABP1 MLLE inh 45
Cc1ccccc1Nc1nc(N)[nH]c(=O)c1N=O	PABP1 MLLE inh 45.1 (no result: GRK2 inh, PERK inh, PABP polyA inh, eIF4H inh)
NC(=O)N/N=C/c1coc2ccc3ccccc3c2c1=O	none
CC(=O)N1C(=O)/C(=C2\SC(=S)N(c3c(C)n(C)n(-c4ccccc4)c3=O)C2=O)c2ccccc21	PABP1 MLLE inh 47
CCOC(=O)C1(C)CCN1C(=O)CSc1ccccc1 (stereo not given)	none (no result: GRK2 inh, PERK inh, PABP polyA inh, eIF4H inh)
COc1ccccc1CN(Cc1cc2cc3c(cc2[nH]c1=O)OCCO3)Cc1nnnn1Cc1ccco1	PABP polyA inh 41, eIF4H inh 58
N#CC1=C(N)C(C#N)(C#N)C(c2cccnc2)C2CCCC=C12 (stereo not given)	eIF4H inh 120 (no result: PABP1 MLLE inh)
Clc1ccc2oc(-c3ccccn3)nc2c1	PABP polyA inh 58.1, eIF4H inh 16.1
CC(=O)N1CCC2(CC1)C/C(=N\NC(=S)Nc1ccccc1C)c1cc(O)ccc1O2	eIF4H inh 8.5
CC(C)NC(=O)CCCC(=O)NC(C)C	PABP polyA inh 64, eIF4H inh 2.2
O=C(O)CCC(=O)Nc1ccccc1N1CCOCC1	PABP polyA inh 55.1, eIF4H inh 14.1
CCCCOC(=O)Nc1ccc(S(=O)(=O)Nc2ccc([N+](=O)[O-])cc2)cc1	PABP polyA inh 1.3
COc1ccccc1NC(=S)NC(=O)/C=C/c1ccco1	PABP polyA inh 5.9
Cc1cc(F)ccc1NC(=O)c1ccc(NS(=O)(=O)c2cccs2)cc1	none (no result: GRK2 inh, PERK inh, PABP polyA inh, eIF4H inh)
Cc1coc2c1C(=O)C(=O)c1c-2ccc2c1CCCC2(C)C	PABP polyA inh 51, eIF4H inh 64
Cn1nccc1C(=O)Nc1ccc2c(c1)OCO2	none (no result: PERK inh)
CC(C)CN1CCN(Cc2ccc(CN3CCCCC3)s2)CC1CCO (stereo not given)	PABP polyA inh 10.2, eIF4H inh 62.7
